Experimental data published in the supplement of paper PMC11732987, “Enantioselective OTUD7B fragment discovery through chemoproteomics screening and high-throughput optimisation” (Communications Chemistry, 2025).

Experiments:
Assay in all cases: log2 ratio of Biotin-Ahx-Ub-VS probe labelling (fragment/DMSO); higher = less target engagement (more negative = stronger competition), active = hit call of the paper (q ≤ 0.05, log2 ratio ≤ -1)
Details in all cases: compound concentration: 200 uM; treatment time: 3 h
[1] = biological target: T1, USP42 (UniProt Q9H9J4)
T1 sequence (whole entry): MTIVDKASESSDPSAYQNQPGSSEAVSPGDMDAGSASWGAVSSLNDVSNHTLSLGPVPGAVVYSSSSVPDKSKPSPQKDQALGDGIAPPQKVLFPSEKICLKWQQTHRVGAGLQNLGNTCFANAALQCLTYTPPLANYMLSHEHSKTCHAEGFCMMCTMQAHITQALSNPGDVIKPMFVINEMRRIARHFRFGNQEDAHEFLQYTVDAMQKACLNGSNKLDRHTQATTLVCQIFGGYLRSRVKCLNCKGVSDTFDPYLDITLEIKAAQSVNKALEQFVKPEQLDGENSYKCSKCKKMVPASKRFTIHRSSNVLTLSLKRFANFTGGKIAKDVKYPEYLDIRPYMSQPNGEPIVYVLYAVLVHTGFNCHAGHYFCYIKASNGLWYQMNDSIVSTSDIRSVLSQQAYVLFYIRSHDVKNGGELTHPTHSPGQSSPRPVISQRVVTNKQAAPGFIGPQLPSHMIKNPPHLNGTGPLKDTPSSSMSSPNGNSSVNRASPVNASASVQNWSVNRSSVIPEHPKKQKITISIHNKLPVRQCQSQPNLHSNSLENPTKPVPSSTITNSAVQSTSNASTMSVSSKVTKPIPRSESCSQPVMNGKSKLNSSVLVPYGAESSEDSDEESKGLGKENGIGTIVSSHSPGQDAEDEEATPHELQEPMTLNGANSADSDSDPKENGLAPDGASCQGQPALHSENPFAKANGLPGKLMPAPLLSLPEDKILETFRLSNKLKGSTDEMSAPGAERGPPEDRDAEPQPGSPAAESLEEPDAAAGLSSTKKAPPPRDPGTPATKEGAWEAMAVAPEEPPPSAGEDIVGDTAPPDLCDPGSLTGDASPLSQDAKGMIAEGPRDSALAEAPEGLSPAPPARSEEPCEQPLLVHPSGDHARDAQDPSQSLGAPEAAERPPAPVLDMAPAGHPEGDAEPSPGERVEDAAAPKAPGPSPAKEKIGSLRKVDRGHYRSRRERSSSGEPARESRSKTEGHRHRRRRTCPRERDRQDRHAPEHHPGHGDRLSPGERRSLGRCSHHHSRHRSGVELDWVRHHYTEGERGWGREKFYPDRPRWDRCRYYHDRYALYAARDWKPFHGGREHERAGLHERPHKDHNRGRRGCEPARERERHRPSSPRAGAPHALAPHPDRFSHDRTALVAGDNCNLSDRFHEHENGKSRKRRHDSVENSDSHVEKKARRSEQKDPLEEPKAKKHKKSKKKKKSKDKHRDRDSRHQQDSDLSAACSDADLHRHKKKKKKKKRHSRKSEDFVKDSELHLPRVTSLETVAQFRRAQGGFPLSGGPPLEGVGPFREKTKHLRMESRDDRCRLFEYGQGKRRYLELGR
Summary of the method: (§1)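 Fragment (200 µM) or vehicle was incubated for 3 h with triplicate HEK293T lysate samples of 495 µg, which were then treated with Biotin-Ahx-Ub-VS at 0.5 µM final for 1 h. Labelled DUBs were enriched on NeutrAvidin, digested with LysC and trypsin, and analysed by diaPASEF LC-MS/MS. Values are average log2 fragment/vehicle ratios from an unpaired t-test on global-median-normalised Spectronaut label-free quantities, using proteins with ≥2 unique peptides.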

[2] = biological target: USP46 (UniProt P62068)
Summary of the method: as §1

[3] = biological target: T2, USP47 (UniProt Q96K76)
T2 sequence (whole entry): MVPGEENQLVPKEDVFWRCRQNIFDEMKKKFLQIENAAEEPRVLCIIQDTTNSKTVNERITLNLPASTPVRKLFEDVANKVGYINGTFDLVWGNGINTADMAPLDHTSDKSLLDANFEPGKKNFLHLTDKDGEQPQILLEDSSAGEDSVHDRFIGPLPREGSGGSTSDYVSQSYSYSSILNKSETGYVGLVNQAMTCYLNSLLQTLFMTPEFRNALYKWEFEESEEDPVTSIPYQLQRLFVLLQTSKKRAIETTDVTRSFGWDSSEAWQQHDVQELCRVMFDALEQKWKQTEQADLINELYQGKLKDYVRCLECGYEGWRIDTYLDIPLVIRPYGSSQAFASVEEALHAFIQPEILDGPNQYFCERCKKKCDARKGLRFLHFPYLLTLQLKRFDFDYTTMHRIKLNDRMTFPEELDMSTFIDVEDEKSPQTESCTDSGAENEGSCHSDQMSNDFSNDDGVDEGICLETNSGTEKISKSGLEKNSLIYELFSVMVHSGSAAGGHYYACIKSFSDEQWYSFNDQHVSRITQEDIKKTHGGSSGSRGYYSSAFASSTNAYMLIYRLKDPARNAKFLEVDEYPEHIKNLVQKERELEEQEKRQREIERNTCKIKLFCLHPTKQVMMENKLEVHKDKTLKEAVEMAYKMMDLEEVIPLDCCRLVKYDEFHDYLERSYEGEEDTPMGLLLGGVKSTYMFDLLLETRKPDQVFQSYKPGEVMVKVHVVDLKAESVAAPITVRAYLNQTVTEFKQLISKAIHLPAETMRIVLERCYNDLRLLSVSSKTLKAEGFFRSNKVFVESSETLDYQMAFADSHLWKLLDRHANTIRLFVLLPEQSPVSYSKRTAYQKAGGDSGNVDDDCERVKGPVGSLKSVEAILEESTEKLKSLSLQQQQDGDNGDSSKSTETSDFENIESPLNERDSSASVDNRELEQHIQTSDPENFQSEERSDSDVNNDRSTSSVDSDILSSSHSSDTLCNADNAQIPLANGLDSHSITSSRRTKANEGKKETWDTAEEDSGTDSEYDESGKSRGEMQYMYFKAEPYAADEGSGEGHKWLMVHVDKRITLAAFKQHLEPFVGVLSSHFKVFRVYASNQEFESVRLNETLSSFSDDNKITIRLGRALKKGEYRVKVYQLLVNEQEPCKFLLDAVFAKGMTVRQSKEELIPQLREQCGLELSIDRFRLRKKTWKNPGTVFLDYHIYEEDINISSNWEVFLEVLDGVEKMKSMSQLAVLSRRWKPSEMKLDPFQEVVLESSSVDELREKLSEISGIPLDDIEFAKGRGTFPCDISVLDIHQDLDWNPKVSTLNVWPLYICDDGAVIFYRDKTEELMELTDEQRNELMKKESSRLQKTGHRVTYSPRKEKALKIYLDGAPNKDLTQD
Summary of the method: as §1

[4] = biological target: T3, USP48 (UniProt Q86UV5)
T3 sequence (whole entry): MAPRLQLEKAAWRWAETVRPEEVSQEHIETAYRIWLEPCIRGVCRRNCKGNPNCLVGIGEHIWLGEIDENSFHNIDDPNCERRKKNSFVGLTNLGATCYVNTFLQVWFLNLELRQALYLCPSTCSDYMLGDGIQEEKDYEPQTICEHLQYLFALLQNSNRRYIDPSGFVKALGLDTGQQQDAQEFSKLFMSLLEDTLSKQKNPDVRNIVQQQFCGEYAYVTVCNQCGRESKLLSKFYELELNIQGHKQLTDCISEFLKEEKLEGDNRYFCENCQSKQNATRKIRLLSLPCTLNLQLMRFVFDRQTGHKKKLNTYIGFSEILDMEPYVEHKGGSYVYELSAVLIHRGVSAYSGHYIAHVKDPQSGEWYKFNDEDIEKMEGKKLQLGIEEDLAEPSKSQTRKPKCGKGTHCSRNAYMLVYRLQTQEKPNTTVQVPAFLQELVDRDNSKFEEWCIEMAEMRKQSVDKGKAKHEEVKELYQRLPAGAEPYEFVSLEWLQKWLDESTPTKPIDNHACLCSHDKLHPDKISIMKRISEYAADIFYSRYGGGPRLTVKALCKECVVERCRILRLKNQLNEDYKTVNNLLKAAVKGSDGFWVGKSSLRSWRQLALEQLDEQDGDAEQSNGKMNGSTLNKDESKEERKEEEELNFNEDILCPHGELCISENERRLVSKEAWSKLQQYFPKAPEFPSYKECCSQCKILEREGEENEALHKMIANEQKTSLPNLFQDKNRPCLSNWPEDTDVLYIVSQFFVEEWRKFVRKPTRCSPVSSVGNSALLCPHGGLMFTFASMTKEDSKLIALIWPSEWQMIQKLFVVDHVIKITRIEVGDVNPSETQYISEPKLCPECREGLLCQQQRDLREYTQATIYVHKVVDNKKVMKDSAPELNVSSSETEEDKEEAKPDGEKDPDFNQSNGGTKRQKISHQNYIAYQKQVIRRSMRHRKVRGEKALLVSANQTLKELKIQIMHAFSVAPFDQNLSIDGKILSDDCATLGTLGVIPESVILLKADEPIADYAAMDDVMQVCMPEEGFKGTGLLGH
Summary of the method: as §1

[5] = biological target: T4, USP5 (UniProt P45974)
T4 sequence (whole entry): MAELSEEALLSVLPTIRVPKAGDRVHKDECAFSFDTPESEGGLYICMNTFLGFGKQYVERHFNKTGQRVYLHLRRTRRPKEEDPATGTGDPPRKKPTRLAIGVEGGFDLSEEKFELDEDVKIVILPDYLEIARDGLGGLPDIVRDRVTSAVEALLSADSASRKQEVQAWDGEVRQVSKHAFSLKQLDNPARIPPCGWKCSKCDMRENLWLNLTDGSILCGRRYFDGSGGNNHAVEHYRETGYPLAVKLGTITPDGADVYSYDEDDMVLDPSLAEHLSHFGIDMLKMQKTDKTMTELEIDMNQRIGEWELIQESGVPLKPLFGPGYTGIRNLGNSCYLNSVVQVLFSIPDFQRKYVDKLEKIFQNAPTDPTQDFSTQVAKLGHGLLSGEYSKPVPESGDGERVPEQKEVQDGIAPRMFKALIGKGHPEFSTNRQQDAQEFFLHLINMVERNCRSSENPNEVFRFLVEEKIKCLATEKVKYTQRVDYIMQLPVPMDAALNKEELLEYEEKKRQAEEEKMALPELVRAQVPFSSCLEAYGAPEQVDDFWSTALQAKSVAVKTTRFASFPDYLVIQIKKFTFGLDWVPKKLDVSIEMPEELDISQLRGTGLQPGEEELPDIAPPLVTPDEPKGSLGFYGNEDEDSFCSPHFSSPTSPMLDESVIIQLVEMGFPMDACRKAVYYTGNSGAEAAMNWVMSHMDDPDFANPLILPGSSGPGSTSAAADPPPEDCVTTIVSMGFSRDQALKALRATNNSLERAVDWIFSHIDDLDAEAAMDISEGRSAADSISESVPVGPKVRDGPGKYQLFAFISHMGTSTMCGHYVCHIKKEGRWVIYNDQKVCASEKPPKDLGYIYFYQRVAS
Summary of the method: as §1

[6] = biological target: USP54 (UniProt Q70EL1)
Summary of the method: as §1

[7] = biological target: USP7 (UniProt Q93009)
Summary of the method: as §1

[8] = biological target: T5, USP8 (UniProt P40818)
T5 sequence (whole entry): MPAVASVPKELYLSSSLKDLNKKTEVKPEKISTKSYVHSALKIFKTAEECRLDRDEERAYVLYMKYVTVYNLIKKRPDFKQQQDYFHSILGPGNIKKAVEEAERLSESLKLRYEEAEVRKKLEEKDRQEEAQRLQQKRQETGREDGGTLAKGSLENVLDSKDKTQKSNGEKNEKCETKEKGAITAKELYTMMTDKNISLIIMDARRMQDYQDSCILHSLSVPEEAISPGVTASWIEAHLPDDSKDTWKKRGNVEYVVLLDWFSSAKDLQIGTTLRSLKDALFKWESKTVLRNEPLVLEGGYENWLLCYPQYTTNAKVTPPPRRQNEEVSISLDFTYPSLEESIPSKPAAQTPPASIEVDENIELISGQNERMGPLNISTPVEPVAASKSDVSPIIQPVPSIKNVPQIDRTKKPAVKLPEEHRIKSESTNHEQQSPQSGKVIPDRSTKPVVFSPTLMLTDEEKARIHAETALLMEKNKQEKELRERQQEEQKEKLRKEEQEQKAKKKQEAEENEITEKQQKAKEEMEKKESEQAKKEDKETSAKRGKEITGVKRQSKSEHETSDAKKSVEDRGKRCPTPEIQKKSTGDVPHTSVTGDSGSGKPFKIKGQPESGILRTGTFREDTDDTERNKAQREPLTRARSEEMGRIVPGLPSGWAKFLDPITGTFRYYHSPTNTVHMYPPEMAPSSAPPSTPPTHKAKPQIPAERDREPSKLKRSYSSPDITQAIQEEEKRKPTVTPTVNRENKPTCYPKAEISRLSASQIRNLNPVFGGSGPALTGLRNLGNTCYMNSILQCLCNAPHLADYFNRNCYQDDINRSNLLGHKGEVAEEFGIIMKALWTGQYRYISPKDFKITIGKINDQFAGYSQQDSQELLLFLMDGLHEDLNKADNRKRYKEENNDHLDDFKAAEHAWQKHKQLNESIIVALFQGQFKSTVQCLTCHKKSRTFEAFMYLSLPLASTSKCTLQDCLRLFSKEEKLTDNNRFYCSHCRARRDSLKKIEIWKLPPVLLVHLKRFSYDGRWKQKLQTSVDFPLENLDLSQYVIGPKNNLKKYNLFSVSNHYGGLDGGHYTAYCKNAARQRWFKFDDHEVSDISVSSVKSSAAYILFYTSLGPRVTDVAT
Summary of the method: as §1

Measured: log2 ratio of Biotin-Ahx-Ub-VS probe labelling

Sequence of USP7 (Q93009 whole entry, looked up): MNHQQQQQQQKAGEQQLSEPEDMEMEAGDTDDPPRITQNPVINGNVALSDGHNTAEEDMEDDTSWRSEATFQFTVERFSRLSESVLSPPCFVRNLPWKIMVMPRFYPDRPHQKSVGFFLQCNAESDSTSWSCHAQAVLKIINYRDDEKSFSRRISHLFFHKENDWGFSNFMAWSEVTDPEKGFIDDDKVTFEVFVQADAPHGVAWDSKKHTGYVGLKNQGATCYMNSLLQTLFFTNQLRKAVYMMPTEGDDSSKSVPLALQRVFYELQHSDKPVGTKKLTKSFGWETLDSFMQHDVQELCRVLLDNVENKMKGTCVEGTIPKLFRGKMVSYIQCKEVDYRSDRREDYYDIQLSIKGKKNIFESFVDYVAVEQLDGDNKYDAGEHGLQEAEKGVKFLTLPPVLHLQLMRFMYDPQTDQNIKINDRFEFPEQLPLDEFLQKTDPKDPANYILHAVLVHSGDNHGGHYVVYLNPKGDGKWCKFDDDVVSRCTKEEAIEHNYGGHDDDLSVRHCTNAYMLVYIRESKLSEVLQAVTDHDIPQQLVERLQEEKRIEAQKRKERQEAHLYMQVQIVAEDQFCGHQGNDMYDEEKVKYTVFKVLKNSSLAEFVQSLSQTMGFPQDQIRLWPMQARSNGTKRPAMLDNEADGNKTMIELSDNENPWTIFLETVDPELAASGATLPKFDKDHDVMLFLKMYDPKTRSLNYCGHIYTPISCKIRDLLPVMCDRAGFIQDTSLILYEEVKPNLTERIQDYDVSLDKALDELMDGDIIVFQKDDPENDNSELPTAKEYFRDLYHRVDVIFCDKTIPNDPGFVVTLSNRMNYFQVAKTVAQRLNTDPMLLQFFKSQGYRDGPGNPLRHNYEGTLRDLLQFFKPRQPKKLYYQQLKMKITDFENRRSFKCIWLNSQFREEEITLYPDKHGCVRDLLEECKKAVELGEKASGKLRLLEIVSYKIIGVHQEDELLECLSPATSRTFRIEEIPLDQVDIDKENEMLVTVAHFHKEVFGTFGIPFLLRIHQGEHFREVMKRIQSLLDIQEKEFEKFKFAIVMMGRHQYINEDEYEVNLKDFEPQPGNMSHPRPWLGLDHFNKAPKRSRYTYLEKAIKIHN
Sequence of USP46 (P62068 whole entry): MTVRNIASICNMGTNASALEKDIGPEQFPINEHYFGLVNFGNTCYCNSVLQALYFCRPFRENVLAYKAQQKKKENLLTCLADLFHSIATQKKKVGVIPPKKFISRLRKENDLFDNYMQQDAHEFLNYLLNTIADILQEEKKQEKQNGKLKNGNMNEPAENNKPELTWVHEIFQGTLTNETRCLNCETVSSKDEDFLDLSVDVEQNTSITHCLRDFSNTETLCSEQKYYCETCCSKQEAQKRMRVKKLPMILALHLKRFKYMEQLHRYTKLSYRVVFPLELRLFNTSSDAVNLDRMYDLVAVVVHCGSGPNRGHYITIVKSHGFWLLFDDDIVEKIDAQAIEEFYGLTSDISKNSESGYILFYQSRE
Sequence of USP54 (Q70EL1 whole entry): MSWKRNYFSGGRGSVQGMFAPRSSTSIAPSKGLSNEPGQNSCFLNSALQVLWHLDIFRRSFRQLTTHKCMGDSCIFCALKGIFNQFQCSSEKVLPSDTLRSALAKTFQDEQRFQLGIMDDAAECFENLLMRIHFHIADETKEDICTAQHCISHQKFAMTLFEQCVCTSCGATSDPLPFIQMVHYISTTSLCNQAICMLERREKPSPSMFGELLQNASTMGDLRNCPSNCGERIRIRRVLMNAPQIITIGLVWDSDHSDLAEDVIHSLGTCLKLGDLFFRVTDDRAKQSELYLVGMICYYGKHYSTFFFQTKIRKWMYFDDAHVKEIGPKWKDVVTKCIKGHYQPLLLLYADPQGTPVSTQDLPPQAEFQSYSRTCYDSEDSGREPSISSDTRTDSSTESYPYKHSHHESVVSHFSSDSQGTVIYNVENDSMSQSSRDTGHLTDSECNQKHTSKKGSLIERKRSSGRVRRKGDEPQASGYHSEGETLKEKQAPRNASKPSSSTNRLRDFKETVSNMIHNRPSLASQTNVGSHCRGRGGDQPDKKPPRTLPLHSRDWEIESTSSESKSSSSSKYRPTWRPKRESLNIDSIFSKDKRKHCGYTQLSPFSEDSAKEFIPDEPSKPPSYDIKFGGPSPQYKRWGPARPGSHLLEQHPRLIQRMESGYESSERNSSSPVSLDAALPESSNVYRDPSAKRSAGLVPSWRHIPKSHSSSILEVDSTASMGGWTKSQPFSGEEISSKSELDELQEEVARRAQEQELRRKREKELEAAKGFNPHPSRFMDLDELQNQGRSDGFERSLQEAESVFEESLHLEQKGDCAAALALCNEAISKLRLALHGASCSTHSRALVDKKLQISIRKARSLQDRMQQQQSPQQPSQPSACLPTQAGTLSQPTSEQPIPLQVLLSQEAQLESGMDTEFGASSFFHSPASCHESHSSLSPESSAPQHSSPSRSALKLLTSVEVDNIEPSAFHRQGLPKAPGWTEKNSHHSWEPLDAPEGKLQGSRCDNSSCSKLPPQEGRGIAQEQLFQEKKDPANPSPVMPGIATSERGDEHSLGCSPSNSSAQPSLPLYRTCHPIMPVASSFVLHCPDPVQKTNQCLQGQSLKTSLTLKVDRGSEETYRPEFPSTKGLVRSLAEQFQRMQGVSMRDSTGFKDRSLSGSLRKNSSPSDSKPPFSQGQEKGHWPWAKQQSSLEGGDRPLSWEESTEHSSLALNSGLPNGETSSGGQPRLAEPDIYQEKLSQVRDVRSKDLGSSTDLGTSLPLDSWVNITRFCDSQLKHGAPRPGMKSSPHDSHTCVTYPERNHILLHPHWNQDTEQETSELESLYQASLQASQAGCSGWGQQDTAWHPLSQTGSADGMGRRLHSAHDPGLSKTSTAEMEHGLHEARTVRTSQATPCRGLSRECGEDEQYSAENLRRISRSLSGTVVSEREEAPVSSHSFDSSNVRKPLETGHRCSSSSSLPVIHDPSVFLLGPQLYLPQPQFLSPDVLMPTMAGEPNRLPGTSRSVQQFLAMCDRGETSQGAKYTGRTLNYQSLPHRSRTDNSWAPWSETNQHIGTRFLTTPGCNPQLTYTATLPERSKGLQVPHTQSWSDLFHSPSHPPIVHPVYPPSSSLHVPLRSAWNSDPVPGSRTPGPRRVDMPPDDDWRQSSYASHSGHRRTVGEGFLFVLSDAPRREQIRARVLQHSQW

Cc1n[nH]c(=O)c2c(NC(=O)CCl)oc(C)c12
inactive: [1] 0.339 | [2] -0.0434 | [3] 0.166 | [4] -0.0393 | [5] -0.00864 | [6] -0.153 | [7] -0.0198 | [8] -0.29
